From PMC7862700, “An all-to-all approach to the identification of sequence-specific readers for epigenetic DNA modifications on cytosine”

Legend:
Experiment in all cases: DAPPL (digital affinity profiling via proximity ligation, sequencing); 10 mM Tris-HCl pH 7.5, 50 mM NaCl, 1 mM DTT, 4% glycerol, room temperature, 30 min; GST-TFs on glutathione beads, 16-mer random dsDNA library, 0.1% formaldehyde crosslink after washing; high values mean tight binding
[1] = biological target: T1, FLI1 (Homo sapiens, UniProt Q01543 1-452); conditions: protein: recombinant; tags: N-terminal GST; dsDNA, one strand shown
T1 sequence: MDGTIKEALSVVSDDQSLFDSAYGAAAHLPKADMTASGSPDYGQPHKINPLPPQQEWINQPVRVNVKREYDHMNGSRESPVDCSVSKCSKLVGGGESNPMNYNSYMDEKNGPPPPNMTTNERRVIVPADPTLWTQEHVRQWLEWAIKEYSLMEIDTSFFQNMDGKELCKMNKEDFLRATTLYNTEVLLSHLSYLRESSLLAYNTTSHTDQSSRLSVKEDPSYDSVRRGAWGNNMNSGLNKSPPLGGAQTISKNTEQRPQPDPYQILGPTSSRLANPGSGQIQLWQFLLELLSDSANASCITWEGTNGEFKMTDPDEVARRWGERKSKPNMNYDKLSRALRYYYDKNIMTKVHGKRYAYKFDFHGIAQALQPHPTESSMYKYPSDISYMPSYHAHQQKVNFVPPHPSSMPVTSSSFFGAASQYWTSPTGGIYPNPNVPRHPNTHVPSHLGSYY
In short: (§1)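 Human transcription factors were made in yeast as GST fusions, captured on glutathione beads and barcoded with DNA. With a tag-only sample included, the pool was incubated with 200 nmole of a random double-stranded 16-mer DNA library in Tris/NaCl/DTT/glycerol buffer at room temperature for 30 min, then crosslinked with 0.1% formaldehyde after washing, ligated by proximity, amplified and sequenced. For binding signal, each hexamer's read frequency for a factor is divided by its frequency for the tag-only sample.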

[2] = biological target: T2, ELK1 (Homo sapiens, UniProt P19419 1-428); conditions: protein: recombinant; tags: N-terminal GST; dsDNA, one strand shown
T2 sequence: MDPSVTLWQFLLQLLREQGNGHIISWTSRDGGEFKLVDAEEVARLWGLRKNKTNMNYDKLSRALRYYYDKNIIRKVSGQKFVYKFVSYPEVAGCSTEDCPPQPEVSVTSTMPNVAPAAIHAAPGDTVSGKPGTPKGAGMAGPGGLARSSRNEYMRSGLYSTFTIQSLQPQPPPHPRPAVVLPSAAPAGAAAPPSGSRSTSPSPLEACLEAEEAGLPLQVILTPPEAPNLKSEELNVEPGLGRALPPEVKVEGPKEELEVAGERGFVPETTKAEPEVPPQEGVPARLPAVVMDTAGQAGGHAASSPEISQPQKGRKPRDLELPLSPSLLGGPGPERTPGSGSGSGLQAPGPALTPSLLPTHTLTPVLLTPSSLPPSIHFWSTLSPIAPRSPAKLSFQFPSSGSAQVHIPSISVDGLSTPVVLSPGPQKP
In short: as §1

[3] = biological target: T3, GABPA (Homo sapiens, UniProt Q06546 1-454); conditions: protein: recombinant; tags: N-terminal GST; dsDNA, one strand shown
T3 sequence: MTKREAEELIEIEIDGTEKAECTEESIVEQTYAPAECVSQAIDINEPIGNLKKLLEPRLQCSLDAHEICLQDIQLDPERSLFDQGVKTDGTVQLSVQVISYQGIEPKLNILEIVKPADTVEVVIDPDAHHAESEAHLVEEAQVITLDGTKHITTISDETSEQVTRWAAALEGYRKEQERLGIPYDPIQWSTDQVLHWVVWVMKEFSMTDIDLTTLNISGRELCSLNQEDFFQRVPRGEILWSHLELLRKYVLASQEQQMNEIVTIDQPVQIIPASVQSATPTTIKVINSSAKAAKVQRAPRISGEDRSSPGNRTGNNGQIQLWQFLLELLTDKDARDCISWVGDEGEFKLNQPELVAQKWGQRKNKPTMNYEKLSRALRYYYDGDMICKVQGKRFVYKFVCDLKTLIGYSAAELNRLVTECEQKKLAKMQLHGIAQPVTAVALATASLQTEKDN
In short: as §1

[4] = biological target: T4, ERG (Homo sapiens, UniProt P11308 1-479); conditions: protein: recombinant; tags: N-terminal GST; dsDNA, one strand shown
T4 sequence: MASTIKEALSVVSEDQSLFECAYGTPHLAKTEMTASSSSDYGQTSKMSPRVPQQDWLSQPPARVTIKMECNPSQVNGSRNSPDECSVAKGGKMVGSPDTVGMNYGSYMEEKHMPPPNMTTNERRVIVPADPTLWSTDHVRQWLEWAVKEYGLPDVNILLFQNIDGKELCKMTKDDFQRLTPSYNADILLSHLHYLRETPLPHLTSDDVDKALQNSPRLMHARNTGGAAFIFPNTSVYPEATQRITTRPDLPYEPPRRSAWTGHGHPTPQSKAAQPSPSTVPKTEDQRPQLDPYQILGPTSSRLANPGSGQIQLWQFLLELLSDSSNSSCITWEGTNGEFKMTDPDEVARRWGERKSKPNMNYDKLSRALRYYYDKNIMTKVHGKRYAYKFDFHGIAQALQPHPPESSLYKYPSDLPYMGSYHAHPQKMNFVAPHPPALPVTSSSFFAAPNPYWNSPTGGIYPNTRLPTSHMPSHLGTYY
In short: as §1

[5] = biological target: ELF1 (Homo sapiens, UniProt P32519 1-619); conditions: protein: recombinant; tags: N-terminal GST; dsDNA, one strand shown
In short: as §1

[6] = biological target: T5, EHF (Homo sapiens, UniProt Q9NZC4 1-300); conditions: protein: recombinant; tags: N-terminal GST; dsDNA, one strand shown
T5 sequence: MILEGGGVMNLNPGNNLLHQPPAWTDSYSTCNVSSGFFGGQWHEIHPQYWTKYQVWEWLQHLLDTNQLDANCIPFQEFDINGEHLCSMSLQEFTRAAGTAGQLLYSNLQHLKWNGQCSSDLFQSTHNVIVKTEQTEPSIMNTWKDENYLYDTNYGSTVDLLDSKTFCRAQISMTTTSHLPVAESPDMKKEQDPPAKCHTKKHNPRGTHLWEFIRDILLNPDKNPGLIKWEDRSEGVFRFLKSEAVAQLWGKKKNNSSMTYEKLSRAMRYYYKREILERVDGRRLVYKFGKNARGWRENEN
In short: as §1

[7] = biological target: SPI1 (Homo sapiens, UniProt P17947 1-270); conditions: protein: recombinant; tags: N-terminal GST; dsDNA, one strand shown
In short: as §1

[8] = biological target: SPIB (Homo sapiens, UniProt Q01892 1-262); conditions: protein: recombinant; tags: N-terminal GST; dsDNA, one strand shown
In short: as §1

[9] = biological target: T6, ELK3 (Homo sapiens, UniProt P41970 1-407); conditions: protein: recombinant; tags: N-terminal GST; dsDNA, one strand shown
T6 sequence: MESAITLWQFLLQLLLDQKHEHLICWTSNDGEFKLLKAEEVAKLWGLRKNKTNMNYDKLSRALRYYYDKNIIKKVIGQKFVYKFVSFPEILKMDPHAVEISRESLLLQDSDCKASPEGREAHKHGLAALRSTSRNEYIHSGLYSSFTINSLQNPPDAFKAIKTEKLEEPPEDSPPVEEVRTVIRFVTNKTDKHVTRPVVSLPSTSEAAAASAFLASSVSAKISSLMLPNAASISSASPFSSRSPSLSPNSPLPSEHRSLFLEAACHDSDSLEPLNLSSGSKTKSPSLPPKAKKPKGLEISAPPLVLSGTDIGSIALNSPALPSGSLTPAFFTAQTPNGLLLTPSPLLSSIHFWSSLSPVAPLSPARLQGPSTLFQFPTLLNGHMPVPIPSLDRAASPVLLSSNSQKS
In short: as §1

[10] = biological target: T7, FEV (Homo sapiens, UniProt Q99581 1-238); conditions: protein: recombinant; tags: N-terminal GST; dsDNA, one strand shown
T7 sequence: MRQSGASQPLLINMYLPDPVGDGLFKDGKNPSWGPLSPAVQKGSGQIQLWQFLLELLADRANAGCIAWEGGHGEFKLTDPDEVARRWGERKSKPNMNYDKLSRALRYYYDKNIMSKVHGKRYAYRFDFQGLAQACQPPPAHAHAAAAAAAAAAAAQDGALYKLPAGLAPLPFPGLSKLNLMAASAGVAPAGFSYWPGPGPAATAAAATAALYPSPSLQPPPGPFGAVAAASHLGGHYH
In short: as §1

[11] = biological target: ETV5 (Homo sapiens, UniProt P41161 1-510); conditions: protein: recombinant; tags: N-terminal GST; dsDNA, one strand shown
In short: as §1

[12] = biological target: HSF1 (Homo sapiens, UniProt Q00613 1-529); conditions: protein: recombinant; tags: N-terminal GST; chain copies: 3; dsDNA, one strand shown
In short: as §1

[13] = biological target: T8, SPIC (Homo sapiens, UniProt Q8N5J4 1-248); conditions: protein: recombinant; tags: N-terminal GST; dsDNA, one strand shown
T8 sequence: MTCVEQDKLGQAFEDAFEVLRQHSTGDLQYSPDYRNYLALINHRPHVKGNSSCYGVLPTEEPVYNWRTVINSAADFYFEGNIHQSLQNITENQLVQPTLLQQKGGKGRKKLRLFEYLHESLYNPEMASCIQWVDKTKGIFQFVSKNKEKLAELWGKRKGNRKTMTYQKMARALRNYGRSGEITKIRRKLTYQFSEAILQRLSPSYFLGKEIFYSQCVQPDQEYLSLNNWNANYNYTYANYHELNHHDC
In short: as §1

[14] = biological target: ELF4 (Homo sapiens, UniProt Q99607 1-663); conditions: protein: recombinant; tags: N-terminal GST; dsDNA, one strand shown
In short: as §1

[15] = biological target: T9, ELK4 (Homo sapiens, UniProt P28324-2 1-405); conditions: protein: recombinant; tags: N-terminal GST; dsDNA, one strand shown
T9 sequence: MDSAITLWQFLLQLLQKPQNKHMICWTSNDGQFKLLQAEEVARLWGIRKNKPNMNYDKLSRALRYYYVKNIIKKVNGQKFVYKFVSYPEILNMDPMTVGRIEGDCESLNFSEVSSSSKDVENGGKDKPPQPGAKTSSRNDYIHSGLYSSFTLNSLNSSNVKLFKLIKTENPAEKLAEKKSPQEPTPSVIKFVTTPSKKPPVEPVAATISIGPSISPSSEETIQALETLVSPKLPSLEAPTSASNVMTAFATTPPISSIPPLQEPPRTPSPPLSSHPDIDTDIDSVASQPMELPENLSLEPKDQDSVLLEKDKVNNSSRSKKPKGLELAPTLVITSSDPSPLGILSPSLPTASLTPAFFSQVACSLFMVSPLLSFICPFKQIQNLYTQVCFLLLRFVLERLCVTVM
In short: as §1

[16] = biological target: T10, ETV2 (Homo sapiens, UniProt O00321 1-342); conditions: protein: recombinant; tags: N-terminal GST; dsDNA, one strand shown
T10 sequence: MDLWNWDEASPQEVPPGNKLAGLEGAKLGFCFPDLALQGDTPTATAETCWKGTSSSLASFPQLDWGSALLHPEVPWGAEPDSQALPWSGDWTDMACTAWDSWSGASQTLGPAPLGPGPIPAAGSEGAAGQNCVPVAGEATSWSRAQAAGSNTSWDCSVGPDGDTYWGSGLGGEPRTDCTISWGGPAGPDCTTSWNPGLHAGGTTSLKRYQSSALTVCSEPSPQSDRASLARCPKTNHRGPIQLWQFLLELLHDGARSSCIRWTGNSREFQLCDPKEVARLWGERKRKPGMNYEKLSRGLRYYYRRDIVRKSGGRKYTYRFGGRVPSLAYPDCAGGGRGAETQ
In short: as §1

[17] = biological target: T11, ELF3 (Homo sapiens, UniProt P78545 1-371); conditions: protein: recombinant; tags: N-terminal GST; dsDNA, one strand shown
T11 sequence: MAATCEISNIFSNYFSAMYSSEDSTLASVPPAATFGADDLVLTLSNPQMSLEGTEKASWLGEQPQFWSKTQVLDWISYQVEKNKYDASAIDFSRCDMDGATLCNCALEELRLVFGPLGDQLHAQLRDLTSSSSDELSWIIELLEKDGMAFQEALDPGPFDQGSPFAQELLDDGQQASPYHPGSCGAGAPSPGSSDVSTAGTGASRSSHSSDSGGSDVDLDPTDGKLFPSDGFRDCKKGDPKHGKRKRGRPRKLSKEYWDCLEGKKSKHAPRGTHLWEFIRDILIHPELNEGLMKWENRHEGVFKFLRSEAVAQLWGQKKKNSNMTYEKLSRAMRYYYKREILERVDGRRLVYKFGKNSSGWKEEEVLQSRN
In short: as §1

[18] = biological target: CRX (Homo sapiens, UniProt O43186 1-299); conditions: protein: recombinant; tags: N-terminal GST; dsDNA, one strand shown
In short: as §1

[19] = biological target: ETV1 (Homo sapiens, UniProt P50549 1-477); conditions: protein: recombinant; tags: N-terminal GST; dsDNA, one strand shown
In short: as §1

Sequence of HSF1 (Q00613 whole entry): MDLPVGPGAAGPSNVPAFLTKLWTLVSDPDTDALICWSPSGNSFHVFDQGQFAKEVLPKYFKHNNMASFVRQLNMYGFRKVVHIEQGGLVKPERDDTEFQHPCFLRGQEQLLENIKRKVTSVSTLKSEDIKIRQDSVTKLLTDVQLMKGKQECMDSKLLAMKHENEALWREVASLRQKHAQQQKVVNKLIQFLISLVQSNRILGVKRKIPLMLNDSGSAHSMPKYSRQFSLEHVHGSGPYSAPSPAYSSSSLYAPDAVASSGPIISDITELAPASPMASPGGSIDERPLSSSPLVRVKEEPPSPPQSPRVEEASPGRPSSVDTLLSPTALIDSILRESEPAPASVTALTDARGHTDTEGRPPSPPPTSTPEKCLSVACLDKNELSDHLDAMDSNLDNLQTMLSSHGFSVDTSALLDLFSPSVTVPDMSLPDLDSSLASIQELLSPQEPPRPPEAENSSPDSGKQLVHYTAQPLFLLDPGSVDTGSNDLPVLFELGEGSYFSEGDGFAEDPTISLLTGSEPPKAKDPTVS
Sequence of ETV1 (P50549 whole entry): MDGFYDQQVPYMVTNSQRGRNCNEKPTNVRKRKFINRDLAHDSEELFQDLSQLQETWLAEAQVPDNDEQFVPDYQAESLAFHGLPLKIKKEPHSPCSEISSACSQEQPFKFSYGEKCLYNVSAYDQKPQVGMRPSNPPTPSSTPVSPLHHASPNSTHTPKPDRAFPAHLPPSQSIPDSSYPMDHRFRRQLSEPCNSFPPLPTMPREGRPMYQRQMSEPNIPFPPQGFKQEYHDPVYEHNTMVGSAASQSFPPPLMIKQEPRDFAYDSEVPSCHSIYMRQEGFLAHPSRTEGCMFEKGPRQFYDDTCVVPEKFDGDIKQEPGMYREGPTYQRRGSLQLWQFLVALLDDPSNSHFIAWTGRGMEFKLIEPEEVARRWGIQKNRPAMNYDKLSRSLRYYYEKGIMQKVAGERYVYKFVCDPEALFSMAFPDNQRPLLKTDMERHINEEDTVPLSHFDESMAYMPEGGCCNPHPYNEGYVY
Sequence of CRX (O43186 whole entry): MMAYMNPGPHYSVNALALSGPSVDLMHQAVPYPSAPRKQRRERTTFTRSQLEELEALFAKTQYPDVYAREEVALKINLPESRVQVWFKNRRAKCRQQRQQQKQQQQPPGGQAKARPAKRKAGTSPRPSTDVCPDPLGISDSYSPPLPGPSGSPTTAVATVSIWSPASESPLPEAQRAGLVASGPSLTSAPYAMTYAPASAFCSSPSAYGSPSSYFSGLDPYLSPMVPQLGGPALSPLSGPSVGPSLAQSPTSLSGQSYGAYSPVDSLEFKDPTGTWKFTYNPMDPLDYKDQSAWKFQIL
Sequence of ETV5 (P41161 whole entry): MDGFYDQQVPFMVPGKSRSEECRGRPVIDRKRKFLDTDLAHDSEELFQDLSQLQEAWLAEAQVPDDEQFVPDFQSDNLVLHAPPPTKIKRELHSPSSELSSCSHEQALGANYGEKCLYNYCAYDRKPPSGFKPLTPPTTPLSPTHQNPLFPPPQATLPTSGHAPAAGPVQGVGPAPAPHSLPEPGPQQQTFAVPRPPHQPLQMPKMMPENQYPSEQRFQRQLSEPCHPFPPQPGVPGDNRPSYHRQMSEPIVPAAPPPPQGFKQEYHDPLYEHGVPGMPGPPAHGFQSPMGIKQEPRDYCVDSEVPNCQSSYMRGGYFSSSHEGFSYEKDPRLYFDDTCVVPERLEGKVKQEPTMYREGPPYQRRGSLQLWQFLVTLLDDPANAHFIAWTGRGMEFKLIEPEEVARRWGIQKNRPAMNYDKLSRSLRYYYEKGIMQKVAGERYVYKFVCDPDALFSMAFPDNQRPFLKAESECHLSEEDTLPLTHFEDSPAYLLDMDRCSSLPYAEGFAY
Sequence of ELF1 (P32519 whole entry): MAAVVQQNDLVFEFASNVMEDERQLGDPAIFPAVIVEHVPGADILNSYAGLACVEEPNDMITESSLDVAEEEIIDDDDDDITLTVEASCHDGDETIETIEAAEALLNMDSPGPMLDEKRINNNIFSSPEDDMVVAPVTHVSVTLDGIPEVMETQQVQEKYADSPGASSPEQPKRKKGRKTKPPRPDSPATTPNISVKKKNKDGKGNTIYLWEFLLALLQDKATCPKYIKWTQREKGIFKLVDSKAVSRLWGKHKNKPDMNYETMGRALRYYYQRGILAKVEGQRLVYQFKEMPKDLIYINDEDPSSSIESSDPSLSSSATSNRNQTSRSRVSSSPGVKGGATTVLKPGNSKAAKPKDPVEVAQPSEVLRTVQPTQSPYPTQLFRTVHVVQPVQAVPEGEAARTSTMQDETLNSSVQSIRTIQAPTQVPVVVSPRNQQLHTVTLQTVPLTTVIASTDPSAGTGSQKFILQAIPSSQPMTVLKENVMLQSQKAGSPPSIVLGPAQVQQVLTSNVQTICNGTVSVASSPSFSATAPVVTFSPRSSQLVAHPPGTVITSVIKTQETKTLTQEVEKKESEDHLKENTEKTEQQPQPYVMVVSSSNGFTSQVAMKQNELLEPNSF
Sequence of ELF4 (Q99607 whole entry): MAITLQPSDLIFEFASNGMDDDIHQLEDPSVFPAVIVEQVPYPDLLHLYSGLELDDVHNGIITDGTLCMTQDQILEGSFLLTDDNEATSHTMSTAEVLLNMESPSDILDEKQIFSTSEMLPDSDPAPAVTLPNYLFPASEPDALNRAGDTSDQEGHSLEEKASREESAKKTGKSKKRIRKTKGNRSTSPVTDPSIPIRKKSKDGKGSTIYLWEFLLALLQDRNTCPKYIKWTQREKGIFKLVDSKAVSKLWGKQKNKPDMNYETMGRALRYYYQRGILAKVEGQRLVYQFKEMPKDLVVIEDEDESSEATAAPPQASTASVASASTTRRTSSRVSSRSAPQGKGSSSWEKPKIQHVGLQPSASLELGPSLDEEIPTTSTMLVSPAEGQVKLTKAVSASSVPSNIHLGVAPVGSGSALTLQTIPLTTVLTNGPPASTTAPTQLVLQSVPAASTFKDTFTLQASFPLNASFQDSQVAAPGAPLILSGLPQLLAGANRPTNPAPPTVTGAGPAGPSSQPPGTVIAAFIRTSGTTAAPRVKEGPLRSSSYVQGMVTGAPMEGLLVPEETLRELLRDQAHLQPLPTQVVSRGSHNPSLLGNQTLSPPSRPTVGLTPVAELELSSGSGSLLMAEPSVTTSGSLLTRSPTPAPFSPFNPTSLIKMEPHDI
Sequence of SPIB (Q01892 whole entry): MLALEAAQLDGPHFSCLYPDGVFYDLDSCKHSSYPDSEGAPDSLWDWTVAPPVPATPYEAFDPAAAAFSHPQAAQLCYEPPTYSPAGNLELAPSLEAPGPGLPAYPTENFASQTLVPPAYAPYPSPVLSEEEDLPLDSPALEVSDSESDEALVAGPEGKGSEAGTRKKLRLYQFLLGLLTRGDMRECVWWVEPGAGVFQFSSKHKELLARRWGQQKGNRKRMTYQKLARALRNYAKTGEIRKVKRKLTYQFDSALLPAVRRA

For TGCTCG, the binding signal [1] was 1.3 fold enrichment (6-mer frequency, TF over GST control), the binding signal [2] was 1.2 fold enrichment (6-mer frequency, TF over GST control) and the binding signal [3] was 1.21 fold enrichment (6-mer frequency, TF over GST control). For the same sequence, the binding signal [4] was 1.17 fold enrichment (6-mer frequency, TF over GST control), the binding signal [5] was 1.18 fold enrichment (6-mer frequency, TF over GST control) and the binding signal [6] was 1.17 fold enrichment (6-mer frequency, TF over GST control). The binding signal [7] was 1.35 fold enrichment (6-mer frequency, TF over GST control), the binding signal [8] was 1.27 fold enrichment (6-mer frequency, TF over GST control) and the binding signal [9] was 1.04 fold enrichment (6-mer frequency, TF over GST control). The binding signal [10] was 1.23 fold enrichment (6-mer frequency, TF over GST control), the binding signal [11] was 1.31 fold enrichment (6-mer frequency, TF over GST control) and the binding signal [12] was 1.56 fold enrichment (6-mer frequency, TF over GST control). The binding signal [13] was 1.33 fold enrichment (6-mer frequency, TF over GST control), the binding signal [14] was 1.24 fold enrichment (6-mer frequency, TF over GST control) and the binding signal [15] was 1.26 fold enrichment (6-mer frequency, TF over GST control). For the same sequence, the binding signal [16] was 1.21 fold enrichment (6-mer frequency, TF over GST control), the binding signal [17] was 1.28 fold enrichment (6-mer frequency, TF over GST control) and the binding signal [18] was 1.17 fold enrichment (6-mer frequency, TF over GST control). The binding signal [19] was 1.28 fold enrichment (6-mer frequency, TF over GST control).
